Sampled rows, rich in hits. Any-hit rate of the full collection: about 2.6%.
TLR4-MyD88 BLA: inhibitors of TLR4-MyD88 association in cells, primary screen, cell-based, HeLa CL3-4, BLA complementation, FRET ratio; Toll-like receptor 4 (Homo sapiens) + Myeloid differentiation primary response protein …; inhibition, % at 8.4 µM; HeLa CL3-4 TLR4/MyD88 BLA complementation; actives 0.18% (n = 200,000); in the data active = inhibition above about 25%;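 also: 0% = vehicle and 100% = reference inhibitor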
TLR9-MyD88 block: inhibitors of TLR9-MyD88 association in cells, primary screen, cell-based, CHO, BLA complementation, fluorescence; Toll-like receptor 9 (Homo sapiens) + Myeloid differentiation primary response protein …; CCF4 FRET ratio; inhibition, % at 4.98 µM; actives 0.21% (n = 340,000); AID 504734, 2011;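 active = inhibition above the mean over all tested compounds plus 3 SD, cut at about 21% in these data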;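 also: 0% = DMSO only wells and 100% = clavulanate BLA inhibitor control wells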
ABHD5-PLIN5 inh: ABHD5-PLIN5 interaction inhibitors, primary screen, cell lysate, split luciferase complementation, luminescence | Split G. princeps luciferase complementation, 4 h | inhibition, % at 4 µM | actives 0.78% (n = 360,000);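 active = inhibition above the mean inhibition across every tested compound plus 3 SD, cut at about 22% in these data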;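 also: 0% = DMSO only wells and the 100% control is not disclosed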
Exocytosis inh: LAMP-1 surface exposure blockers, TALL-104 cells – cell-based, flow cytometry, MLPCN library, primary screen; inhibition, % at 10 µM; TALL-104 LAMP-1 surface exposure; cells stimulated with thapsigargin and PMA; actives 0.66% (n = 360,000);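 active = inhibition above about 55%, limit read from the data; inconclusive = no clear call, values can overlap the other calls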
PRMT1 FP inh: PRMT1 methyltransferase inhibitors, primary screen, biochemical, fluorescence polarization; Protein arginine N-methyltransferase 1 (Homo sapiens), Q99873; recombinant PRMT1, activity-based probe fluorescence polarization; actives 1.3% (n = 370,000); inhibition, % at 2.79 µM;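 active = inhibition above about 21% made by adding two undisclosed values, limit read from the data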
NOD2 RIPK2 PPI: NOD2-RIPK2 binding disruptors in cells, primary screen, fluorescence, CHO cells, BLA complementation | AID 624267, 2012 | Receptor-interacting serine/threonine-protein kinase 2 (Homo sapiens), O43353 | CCF4 ratio | inhibition, % at 4.98 µM | actives 0.38% (n = 360,000); in the data active = inhibition above about 21%;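 also: 0% = vehicle only and 100% = reference blocker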
Target sequence (O43353 whole entry, looked up): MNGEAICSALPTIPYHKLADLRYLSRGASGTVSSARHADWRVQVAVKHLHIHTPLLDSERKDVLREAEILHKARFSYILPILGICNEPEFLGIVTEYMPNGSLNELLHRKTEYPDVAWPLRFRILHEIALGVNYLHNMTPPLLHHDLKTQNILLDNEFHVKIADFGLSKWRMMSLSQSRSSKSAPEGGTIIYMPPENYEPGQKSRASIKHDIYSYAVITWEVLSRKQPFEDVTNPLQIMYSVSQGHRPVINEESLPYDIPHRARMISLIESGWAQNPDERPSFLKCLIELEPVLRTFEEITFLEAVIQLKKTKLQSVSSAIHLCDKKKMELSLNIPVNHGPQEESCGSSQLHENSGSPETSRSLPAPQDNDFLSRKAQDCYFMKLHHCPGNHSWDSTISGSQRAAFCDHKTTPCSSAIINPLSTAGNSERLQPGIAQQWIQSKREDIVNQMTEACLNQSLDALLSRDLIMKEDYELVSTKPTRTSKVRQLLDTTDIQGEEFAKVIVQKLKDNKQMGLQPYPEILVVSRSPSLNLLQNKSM
Granule exo CP1: inhibitors of lytic granule exocytosis, confirmation, TALL-104 cells, flow cytometry, Cherry Pick01; inhibition, % at 10 µM; AID 651954, 2012; shares compounds with Exocytosis inh; LAMP-1 externalization; stimulated with PMA plus thapsigargin; actives 11% (n = 1,500); in the data active = inhibition above about 60%;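 also: 0% = stimulated vehicle wells and 100% = unstimulated wells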
Numbers without * were called inactive; ? = inconclusive; . = not tested or not shown.

SMILES | TLR4-MyD88 BLA | TLR9-MyD88 block | ABHD5-PLIN5 inh | Exocytosis inh | PRMT1 FP inh | NOD2 RIPK2 PPI | Granule exo CP1
Cc1ccc(N=CC2=C(O)CC(C)(C)CC2=O)nc1 | -15 | -12 | 4 | 6 | -3 | -3 | .
O=C1CCC/C1=C/Nc1ccc(Cl)cc1 | 1 | 0 | 0 | -1 | 1 | 0 | .
CC(C)CCNC(=O)C1CCN(Cc2cccc(OCc3ccccc3)c2)CC1 | . | -11 | 2 | 69* | -1 | 10 | -10
COC(=O)C1=C(C(=O)OC)C2CCCC1C1N=NN(c3ccccc3)C21 (stereo not given) | . | . | . | . | 1 | . | .
COc1ccc(OCc2nn3c(-c4ccco4)nnc3s2)cc1 | 3 | -3 | -2 | -9 | 4 | -4 | .
CN(C)c1ccc(C(C(=O)NCC2CCCO2)N(C(=O)c2snc(C(N)=O)c2N)c2ccc3c(c2)OCO3)cc1 (stereo not given) | . | -1 | -5 | 72* | 3 | -11 | -6
CC(Nc1nc(-c2cccnc2)nc2ccccc12)c1ccc(F)cc1 (stereo not given) | . | 11 | 11 | 65* | 4 | -4 | -3
Nc1[nH]c(C(=O)c2ccccc2)c(-c2ccc(Cl)cc2)c1C(=O)c1c[nH]c2ccc(F)cc12 | . | . | . | . | -2 | . | .
O=C(Nc1ccccc1Oc1ccccc1)NC1CCCCN(Cc2cccc(Cl)c2)C1=O (stereo not given) | . | . | . | . | -2 | . | .
O=C(Cc1ccc(Cl)cc1)Nc1ccc(CN2CCCCC2)cc1 | . | 0 | 8 | 56* | -7 | 2 | -4
COc1ccccc1CCN1CCCC(CN(C)CC(C)(C)CO)C1 (stereo not given) | . | -5 | 7 | 62* | 2 | -9 | -4
Cc1cccn2c(=O)c3cc(C(=O)NC4CCCCC4)c(=N)n(Cc4ccc(F)cc4)c3nc12 | . | -13 | -6 | 70* | 2 | -11 | 40
NC1=NC[C@H](Cc2ccc(O)cc2)N1CC1CCCCC1 | . | 4 | 5 | 65* | 1 | 4 | -11
CCCCCC/C(C)=C1/SC(=S)NC1=O | -11 | -3 | -3 | -1 | 19 | 1 | .
CCCCCNC(=O)C(c1cc2ccccc2o1)n1c(=O)c(-c2ccccc2)nc2ccccc21 (stereo not given) | . | . | -25 | 0 | 7 | -13 | .
COc1cc2c(cc1OC)[C@](C)(c1ccccc1)C[C@@H]2NCC=C(C)C | . | . | . | . | -8 | . | .
OCCCNc1ncnc2oc(-c3ccccc3)c(-c3ccccc3)c12 | . | 4 | 8 | 66* | 1 | -3 | -6
COc1ccc(NC(=O)N(C)[C@H]2C[C@H]3c4[nH]c5c(-c6ccccc6)cccc5c4CCN3C(=O)[C@H]2[C@H](C)O)cc1 | . | . | . | . | -4 | . | .
Cc1ccccc1C(=O)NC1CCSC1=O (stereo not given) | . | -16 | -1 | 0 | -1 | -3 | .
O=C(/C=C/Sc1ccc(C(F)(F)F)cn1)c1ccccc1 | . | 0 | 12 | 64* | -7 | 1 | -3
O=C(NCc1ccccc1)[C@@H]1CCCN1C(=O)[C@H]1CCCN1C(=O)c1ccccc1Cl | . | . | . | . | -2 | . | .
CCc1ccc(S(=O)(=O)Nc2cc(SCC(=O)O)c(O)c3ccccc23)cc1 | 4 | -3 | 3 | 67* | 77* | -24 | -3
N=c1c2c(-c3ccccc3)c(-c3ccccc3)n(Cc3ccco3)c2ncn1Cc1ccco1 | 10 | -3 | 17 | 91* | -1 | 14 | 16
CCOC(=O)N1CCN(CC(O)COc2c(C)cc(C)cc2C)CC1 (stereo not given) | . | 6 | -5 | 62* | 4 | -5 | -15
O=c1[nH][nH]c2c1C(c1ccc(F)cc1)OC(CCc1ccccc1)C2 (stereo not given) | . | . | -2 | 13 | -1 | -15 | .
SMILES | TLR4-MyD88 BLA | TLR9-MyD88 block | ABHD5-PLIN5 inh | Exocytosis inh | PRMT1 FP inh | NOD2 RIPK2 PPI | Granule exo CP1
CCOc1cccc(CN(C)CC2CCCN(CCc3ccc(Cl)cc3)C2)c1O (stereo not given) | . | 4 | 3 | 76* | -4 | -1 | -2
N#C/C(=C\c1ccccc1)C(=O)NC1CC1 | . | -4 | 4 | -3 | -3 | -12 | .
O=c1cc(C(F)(F)F)nc(SCc2cccnc2)[nH]1 | . | -3 | 2 | 5 | . | -1 | .
Cc1ccc(NC(=O)CN(C)CC(=O)Nc2ccc(N3CCOCC3)cc2)cc1F | -10 | 1 | -3 | 99* | 2 | -7 | -11
COc1cccc(C2=Cc3ccc(F)cc3C(CC(C)=O)N2c2ccc(C#CC3(O)CCCCC3)cc2)c1 (stereo not given) | . | . | -10 | 14 | -2 | 2 | .
Cc1noc(C)c1S(=O)(=O)N(CC(=O)NC1CCC(C)CC1)c1ccc(C(C)C)cc1 (stereo not given) | . | -8 | -4 | 72* | 2 | -5 | -4
C[C@@H]1CN([C@H](C)CO)C(=O)CCCn2nncc2CO[C@@H]1CN(C)S(=O)(=O)c1ccccc1F | . | -1 | 5 | -2 | 3 | -1 | .
CCC(=O)Nc1nc(-c2ccc3c(c2)OCCO3)cs1 | -2 | 4 | -12 | -1 | -4 | -4 | .
C=CCSc1nnc(CNS(=O)(=O)c2ccc(C)cc2)n1C | . | 2 | -4 | 3 | -2 | 4 | .
COc1ccc(C2CCCN2CC(O)COc2ccccc2C(C)C)cc1 (stereo not given) | . | -2 | -2 | 63* | -6 | -10 | -12
O=C(OCc1nc2ccccc2s1)c1ccco1 | 6 | 7 | 0 | 75* | -2 | 9 | -4
CCn1c(C)c(C(C)=O)c(N2CCN(C(c3ccccc3)c3ccccc3)CC2)nc1=S | 3 | 8 | -8 | -1 | -1 | -5 | .
O=C(c1cccc(C(F)(F)F)c1)N1CCC(=O)N(C(CO)Cc2ccccc2)CC1 (stereo not given) | . | -7 | 9 | 80* | -3 | -5 | -5
Cn1ccc2c(-c3cccnc3)cc3c(c21)C1CCC3C1 (stereo not given) | . | . | 2 | -3 | 0 | -3 | .
N=c1n(CC(=O)c2ccc(Br)s2)c2ccccc2n1Cc1ccccc1 | . | 2 | 15 | 77* | -1 | 2 | 45
Cc1ccc(S(=O)(=O)N(C)c2ccc(OC(=O)c3cccs3)cc2)cc1 | . | -3 | 1 | -3 | 1 | -14 | .
Cc1cccc(C)c1OCC(=O)N[C@@H](Cc1ccccc1)[C@@H](O)C[C@H](Cc1ccccc1)NC(=O)[C@H](C(C)C)N1CCCNC1=O | . | . | . | . | -2 | . | .
C=CCn1c(SCC(=O)NCC2CCCO2)nc2scc(-c3ccccc3)c2c1=O (stereo not given) | . | -5 | 4 | 0 | 5 | 1 | .
COc1ccc(Oc2nc(-c3cccnc3)nc3ccccc23)cc1 | . | 0 | 0 | 88* | -2 | 3 | -2
COc1ccc(CN(C)CC(O)COc2ccc(-c3ccccc3)cc2)cc1OC (stereo not given) | . | -3 | 2 | 63* | 2 | -1 | -9

High-throughput results: PubChem BioAssay, several laboratories
